# Source: PMC7862700, “An all-to-all approach to the identification of sequence-specific readers for epigenetic DNA modifications on cytosine”
# Assays:
# Test in all cases: DAPPL (digital affinity profiling via proximity ligation, sequencing); 10 mM Tris-HCl pH 7.5, 50 mM NaCl, 1 mM DTT, 4% glycerol, room temperature, 30 min; GST-TFs on glutathione beads, 16-mer random dsDNA library, 0.1% formaldehyde crosslink after washing; high values mean tight binding
# FLI1 = target: T1, FLI1 (Homo sapiens, UniProt Q01543 1-452); details: protein: recombinant; tags: N-terminal GST; dsDNA, one strand shown
# T1 sequence: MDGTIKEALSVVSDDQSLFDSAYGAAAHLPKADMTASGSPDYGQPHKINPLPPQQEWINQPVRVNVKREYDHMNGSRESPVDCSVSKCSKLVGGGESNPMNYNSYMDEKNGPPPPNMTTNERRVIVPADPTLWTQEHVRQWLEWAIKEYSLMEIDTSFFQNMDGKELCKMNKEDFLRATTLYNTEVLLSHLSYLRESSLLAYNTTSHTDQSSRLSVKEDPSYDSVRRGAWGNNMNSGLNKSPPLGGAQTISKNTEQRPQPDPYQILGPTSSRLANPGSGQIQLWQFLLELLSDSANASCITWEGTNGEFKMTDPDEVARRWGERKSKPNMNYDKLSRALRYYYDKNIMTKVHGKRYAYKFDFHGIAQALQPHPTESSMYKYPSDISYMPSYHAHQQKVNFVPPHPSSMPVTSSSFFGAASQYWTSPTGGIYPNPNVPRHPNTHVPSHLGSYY
# Summary of the method: (§1)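 Human transcription factors were made in yeast as GST fusions, captured on glutathione beads and barcoded with DNA. With a tag-only sample included, the pool was incubated with 200 nmole of a random double-stranded 16-mer DNA library in Tris/NaCl/DTT/glycerol buffer at room temperature for 30 min, then crosslinked with 0.1% formaldehyde after washing, ligated by proximity, amplified and sequenced. For binding signal, each hexamer's read frequency for a factor is divided by its frequency for the tag-only sample.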
# ELK1 = target: T2, ELK1 (Homo sapiens, UniProt P19419 1-428); details: protein: recombinant; tags: N-terminal GST; dsDNA, one strand shown
# T2 sequence: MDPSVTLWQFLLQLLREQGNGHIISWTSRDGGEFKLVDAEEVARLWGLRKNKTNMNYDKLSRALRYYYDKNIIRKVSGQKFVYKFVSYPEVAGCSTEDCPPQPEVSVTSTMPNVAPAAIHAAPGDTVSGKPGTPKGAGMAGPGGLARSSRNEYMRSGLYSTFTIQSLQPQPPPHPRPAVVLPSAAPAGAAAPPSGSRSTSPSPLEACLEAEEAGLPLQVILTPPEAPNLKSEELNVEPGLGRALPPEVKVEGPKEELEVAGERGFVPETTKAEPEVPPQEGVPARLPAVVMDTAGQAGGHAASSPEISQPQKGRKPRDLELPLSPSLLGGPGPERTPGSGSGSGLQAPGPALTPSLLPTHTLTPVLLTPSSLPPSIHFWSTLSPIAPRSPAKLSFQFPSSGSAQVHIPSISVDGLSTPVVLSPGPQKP
# Summary of the method: as §1
# GABPA = target: T3, GABPA (Homo sapiens, UniProt Q06546 1-454); details: protein: recombinant; tags: N-terminal GST; dsDNA, one strand shown
# T3 sequence: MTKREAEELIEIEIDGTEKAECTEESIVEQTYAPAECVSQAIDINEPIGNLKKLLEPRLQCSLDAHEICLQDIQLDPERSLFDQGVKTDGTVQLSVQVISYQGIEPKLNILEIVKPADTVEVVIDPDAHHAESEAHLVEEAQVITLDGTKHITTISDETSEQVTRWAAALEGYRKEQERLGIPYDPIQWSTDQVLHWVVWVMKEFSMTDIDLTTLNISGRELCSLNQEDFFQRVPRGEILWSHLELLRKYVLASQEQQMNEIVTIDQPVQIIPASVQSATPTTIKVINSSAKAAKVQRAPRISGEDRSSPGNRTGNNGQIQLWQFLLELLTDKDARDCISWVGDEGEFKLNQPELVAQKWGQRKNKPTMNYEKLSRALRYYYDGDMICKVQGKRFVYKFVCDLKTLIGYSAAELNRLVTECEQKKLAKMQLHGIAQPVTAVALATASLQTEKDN
# Summary of the method: as §1
# ERG = target: T4, ERG (Homo sapiens, UniProt P11308 1-479); details: protein: recombinant; tags: N-terminal GST; dsDNA, one strand shown
# T4 sequence: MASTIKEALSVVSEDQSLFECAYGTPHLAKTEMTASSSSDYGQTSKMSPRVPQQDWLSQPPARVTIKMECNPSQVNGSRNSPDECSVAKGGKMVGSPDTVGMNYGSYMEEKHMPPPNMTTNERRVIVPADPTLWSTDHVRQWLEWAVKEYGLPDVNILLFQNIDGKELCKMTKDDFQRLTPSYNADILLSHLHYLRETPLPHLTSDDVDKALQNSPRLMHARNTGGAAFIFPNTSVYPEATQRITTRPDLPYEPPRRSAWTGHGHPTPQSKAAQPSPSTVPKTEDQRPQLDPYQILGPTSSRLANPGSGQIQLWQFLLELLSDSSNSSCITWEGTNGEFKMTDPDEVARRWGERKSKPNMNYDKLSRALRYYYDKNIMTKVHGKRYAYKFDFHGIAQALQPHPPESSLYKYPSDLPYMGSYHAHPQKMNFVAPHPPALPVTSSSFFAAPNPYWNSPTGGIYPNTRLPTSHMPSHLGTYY
# Summary of the method: as §1
# ELF1 = ELF1 (Homo sapiens, UniProt P32519 1-619); details: protein: recombinant; tags: N-terminal GST; dsDNA, one strand shown
# Chain of ELF1 (P32519 whole entry): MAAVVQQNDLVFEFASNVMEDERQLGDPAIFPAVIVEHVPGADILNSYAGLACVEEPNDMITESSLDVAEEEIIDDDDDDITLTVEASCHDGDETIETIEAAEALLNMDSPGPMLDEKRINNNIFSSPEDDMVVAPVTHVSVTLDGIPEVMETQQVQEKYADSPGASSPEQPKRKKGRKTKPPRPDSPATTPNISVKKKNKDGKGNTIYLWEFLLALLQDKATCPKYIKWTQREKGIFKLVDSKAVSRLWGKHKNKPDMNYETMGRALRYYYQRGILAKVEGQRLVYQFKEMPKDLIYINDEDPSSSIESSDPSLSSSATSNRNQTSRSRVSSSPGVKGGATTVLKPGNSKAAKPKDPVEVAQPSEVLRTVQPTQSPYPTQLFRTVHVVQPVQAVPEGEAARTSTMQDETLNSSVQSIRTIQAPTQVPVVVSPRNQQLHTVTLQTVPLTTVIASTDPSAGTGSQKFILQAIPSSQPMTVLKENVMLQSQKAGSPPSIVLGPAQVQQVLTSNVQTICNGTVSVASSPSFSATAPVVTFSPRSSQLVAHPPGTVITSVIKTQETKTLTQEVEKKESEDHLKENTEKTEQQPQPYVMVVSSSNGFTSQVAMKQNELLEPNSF
# Summary of the method: as §1
# EHF = target: T5, EHF (Homo sapiens, UniProt Q9NZC4 1-300); details: protein: recombinant; tags: N-terminal GST; dsDNA, one strand shown
# T5 sequence: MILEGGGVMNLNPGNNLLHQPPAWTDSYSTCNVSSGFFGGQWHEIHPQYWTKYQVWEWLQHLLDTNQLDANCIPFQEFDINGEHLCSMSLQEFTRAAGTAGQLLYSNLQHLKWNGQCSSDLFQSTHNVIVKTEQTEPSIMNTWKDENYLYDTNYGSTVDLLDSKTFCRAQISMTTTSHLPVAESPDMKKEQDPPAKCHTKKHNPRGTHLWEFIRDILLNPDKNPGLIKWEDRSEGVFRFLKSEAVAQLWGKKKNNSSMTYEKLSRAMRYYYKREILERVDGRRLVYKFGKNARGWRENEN
# Summary of the method: as §1
# SPI1 = SPI1 (Homo sapiens, UniProt P17947 1-270); details: protein: recombinant; tags: N-terminal GST; dsDNA, one strand shown
# Summary of the method: as §1
# SPIB = SPIB (Homo sapiens, UniProt Q01892 1-262); details: protein: recombinant; tags: N-terminal GST; dsDNA, one strand shown
# Chain of SPIB (Q01892 whole entry): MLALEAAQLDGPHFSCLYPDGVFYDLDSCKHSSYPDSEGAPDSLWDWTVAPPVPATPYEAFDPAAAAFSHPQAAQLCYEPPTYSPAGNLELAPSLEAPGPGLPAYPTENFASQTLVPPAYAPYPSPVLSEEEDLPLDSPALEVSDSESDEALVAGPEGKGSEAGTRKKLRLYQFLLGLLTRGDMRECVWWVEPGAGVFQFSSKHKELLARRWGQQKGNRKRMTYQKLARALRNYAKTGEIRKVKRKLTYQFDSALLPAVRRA
# Summary of the method: as §1
# ELK3 = target: T6, ELK3 (Homo sapiens, UniProt P41970 1-407); details: protein: recombinant; tags: N-terminal GST; dsDNA, one strand shown
# T6 sequence: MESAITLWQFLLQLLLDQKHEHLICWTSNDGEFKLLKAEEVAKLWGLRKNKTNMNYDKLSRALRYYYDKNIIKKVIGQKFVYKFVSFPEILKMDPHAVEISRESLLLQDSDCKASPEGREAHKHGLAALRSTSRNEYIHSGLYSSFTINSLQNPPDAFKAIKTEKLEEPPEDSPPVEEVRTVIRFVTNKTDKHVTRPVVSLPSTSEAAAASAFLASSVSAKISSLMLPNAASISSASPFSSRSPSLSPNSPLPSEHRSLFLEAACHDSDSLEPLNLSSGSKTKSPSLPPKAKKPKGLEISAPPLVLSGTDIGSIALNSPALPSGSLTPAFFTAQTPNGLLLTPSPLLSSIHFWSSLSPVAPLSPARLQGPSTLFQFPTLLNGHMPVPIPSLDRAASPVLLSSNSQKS
# Summary of the method: as §1
# FEV = target: T7, FEV (Homo sapiens, UniProt Q99581 1-238); details: protein: recombinant; tags: N-terminal GST; dsDNA, one strand shown
# T7 sequence: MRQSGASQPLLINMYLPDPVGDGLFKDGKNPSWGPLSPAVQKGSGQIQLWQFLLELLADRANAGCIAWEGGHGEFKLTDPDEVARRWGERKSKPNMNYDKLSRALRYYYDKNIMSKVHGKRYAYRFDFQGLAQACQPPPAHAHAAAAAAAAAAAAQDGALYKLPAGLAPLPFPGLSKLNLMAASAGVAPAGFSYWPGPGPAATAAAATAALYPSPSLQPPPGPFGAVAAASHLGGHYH
# Summary of the method: as §1
# ETV5 = ETV5 (Homo sapiens, UniProt P41161 1-510); details: protein: recombinant; tags: N-terminal GST; dsDNA, one strand shown
# Chain of ETV5 (P41161 whole entry): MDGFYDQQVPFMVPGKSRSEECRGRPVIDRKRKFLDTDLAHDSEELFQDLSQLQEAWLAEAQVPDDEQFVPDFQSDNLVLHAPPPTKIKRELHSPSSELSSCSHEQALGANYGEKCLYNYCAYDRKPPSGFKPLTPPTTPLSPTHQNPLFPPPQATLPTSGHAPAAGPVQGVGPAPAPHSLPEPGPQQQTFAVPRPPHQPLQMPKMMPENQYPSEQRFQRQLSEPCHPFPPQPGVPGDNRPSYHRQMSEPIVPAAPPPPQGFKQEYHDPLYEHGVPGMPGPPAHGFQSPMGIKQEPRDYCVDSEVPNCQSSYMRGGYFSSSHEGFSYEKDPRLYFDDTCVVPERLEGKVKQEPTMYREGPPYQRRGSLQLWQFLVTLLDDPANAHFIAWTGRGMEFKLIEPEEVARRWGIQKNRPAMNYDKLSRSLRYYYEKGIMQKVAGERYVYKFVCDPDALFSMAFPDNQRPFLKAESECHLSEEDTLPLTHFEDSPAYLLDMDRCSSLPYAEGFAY
# Summary of the method: as §1
# HSF1 = HSF1 (Homo sapiens, UniProt Q00613 1-529); details: protein: recombinant; tags: N-terminal GST; chain copies: 3; dsDNA, one strand shown
# Chain of HSF1 (Q00613 whole entry): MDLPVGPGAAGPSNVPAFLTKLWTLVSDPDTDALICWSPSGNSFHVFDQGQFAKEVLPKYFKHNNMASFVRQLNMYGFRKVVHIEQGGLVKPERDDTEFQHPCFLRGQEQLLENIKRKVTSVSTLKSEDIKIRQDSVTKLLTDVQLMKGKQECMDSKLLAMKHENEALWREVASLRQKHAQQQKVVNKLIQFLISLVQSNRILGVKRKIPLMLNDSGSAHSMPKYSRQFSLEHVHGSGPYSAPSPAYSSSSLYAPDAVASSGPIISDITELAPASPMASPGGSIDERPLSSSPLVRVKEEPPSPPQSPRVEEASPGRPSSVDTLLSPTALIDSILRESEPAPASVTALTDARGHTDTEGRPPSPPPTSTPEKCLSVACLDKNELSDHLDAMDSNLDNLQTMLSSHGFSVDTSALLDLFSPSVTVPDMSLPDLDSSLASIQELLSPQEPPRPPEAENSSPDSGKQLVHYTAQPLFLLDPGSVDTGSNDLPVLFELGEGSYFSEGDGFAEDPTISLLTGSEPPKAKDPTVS
# Summary of the method: as §1
# SPIC = target: T8, SPIC (Homo sapiens, UniProt Q8N5J4 1-248); details: protein: recombinant; tags: N-terminal GST; dsDNA, one strand shown
# T8 sequence: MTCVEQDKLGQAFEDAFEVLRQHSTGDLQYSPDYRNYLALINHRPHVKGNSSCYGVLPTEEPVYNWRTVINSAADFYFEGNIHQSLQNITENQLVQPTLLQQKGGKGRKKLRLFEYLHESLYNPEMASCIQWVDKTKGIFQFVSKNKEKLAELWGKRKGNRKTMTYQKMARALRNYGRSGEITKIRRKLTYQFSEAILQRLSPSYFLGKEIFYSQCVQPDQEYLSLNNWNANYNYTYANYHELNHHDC
# Summary of the method: as §1
# ELF4 = ELF4 (Homo sapiens, UniProt Q99607 1-663); details: protein: recombinant; tags: N-terminal GST; dsDNA, one strand shown
# Chain of ELF4 (Q99607 whole entry): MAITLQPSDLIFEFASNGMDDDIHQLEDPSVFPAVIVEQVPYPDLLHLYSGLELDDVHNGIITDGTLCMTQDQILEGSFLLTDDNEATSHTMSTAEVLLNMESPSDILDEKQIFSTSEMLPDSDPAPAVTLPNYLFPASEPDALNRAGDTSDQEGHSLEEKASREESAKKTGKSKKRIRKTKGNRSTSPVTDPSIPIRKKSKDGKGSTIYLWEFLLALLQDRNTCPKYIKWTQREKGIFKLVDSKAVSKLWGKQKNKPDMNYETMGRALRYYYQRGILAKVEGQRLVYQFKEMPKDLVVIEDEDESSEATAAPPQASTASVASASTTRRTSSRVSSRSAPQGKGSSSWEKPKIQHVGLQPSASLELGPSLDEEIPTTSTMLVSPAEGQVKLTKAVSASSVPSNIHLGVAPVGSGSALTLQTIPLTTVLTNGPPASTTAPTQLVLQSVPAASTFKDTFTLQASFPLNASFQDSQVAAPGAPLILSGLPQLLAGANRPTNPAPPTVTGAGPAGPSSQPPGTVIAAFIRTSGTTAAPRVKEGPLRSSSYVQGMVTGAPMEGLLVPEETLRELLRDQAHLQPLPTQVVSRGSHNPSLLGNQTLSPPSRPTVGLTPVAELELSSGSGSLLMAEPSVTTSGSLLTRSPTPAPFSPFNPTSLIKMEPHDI
# Summary of the method: as §1
# ELK4 = target: T9, ELK4 (Homo sapiens, UniProt P28324-2 1-405); details: protein: recombinant; tags: N-terminal GST; dsDNA, one strand shown
# T9 sequence: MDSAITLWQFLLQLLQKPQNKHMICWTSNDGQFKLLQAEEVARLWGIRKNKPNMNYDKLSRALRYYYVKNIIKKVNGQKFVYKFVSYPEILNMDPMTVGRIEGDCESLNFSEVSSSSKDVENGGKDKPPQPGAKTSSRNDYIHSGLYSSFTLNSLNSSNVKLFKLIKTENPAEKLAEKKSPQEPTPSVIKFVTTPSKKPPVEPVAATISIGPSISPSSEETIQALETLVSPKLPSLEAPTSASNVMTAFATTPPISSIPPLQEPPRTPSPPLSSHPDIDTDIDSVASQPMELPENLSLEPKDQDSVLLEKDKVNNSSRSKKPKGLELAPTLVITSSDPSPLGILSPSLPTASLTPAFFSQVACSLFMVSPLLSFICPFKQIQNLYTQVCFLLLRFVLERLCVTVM
# Summary of the method: as §1
# ETV2 = target: T10, ETV2 (Homo sapiens, UniProt O00321 1-342); details: protein: recombinant; tags: N-terminal GST; dsDNA, one strand shown
# T10 sequence: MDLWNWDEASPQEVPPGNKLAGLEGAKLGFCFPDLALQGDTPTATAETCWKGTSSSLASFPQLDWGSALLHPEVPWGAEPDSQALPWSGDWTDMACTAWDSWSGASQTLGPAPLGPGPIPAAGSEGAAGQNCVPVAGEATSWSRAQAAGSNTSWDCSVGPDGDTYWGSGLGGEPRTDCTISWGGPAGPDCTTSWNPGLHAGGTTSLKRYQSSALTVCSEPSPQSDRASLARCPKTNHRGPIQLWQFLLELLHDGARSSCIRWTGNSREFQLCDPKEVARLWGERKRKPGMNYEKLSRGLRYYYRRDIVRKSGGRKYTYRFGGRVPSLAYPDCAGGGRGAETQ
# Summary of the method: as §1
# ELF3 = target: T11, ELF3 (Homo sapiens, UniProt P78545 1-371); details: protein: recombinant; tags: N-terminal GST; dsDNA, one strand shown
# T11 sequence: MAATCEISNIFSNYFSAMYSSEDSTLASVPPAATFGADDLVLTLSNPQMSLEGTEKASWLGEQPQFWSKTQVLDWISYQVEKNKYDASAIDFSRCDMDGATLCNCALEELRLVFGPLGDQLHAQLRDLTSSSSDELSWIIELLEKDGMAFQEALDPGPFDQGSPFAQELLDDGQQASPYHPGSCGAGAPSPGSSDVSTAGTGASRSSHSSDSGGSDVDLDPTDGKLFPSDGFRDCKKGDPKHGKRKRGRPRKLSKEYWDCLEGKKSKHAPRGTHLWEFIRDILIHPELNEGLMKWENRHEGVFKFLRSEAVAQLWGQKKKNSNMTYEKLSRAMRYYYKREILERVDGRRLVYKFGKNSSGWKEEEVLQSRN
# Summary of the method: as §1
# CRX = CRX (Homo sapiens, UniProt O43186 1-299); details: protein: recombinant; tags: N-terminal GST; dsDNA, one strand shown
# Chain of CRX (O43186 whole entry): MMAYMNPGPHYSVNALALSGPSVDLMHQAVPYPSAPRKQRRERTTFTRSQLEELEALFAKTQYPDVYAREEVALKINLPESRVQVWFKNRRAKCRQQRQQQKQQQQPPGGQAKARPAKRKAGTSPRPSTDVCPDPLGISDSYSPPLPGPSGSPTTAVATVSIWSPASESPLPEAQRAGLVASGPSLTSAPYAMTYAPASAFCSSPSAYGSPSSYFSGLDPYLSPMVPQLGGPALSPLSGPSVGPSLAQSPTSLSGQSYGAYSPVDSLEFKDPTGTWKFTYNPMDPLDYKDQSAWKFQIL
# Summary of the method: as §1
# ETV1 = ETV1 (Homo sapiens, UniProt P50549 1-477); details: protein: recombinant; tags: N-terminal GST; dsDNA, one strand shown
# Chain of ETV1 (P50549 whole entry): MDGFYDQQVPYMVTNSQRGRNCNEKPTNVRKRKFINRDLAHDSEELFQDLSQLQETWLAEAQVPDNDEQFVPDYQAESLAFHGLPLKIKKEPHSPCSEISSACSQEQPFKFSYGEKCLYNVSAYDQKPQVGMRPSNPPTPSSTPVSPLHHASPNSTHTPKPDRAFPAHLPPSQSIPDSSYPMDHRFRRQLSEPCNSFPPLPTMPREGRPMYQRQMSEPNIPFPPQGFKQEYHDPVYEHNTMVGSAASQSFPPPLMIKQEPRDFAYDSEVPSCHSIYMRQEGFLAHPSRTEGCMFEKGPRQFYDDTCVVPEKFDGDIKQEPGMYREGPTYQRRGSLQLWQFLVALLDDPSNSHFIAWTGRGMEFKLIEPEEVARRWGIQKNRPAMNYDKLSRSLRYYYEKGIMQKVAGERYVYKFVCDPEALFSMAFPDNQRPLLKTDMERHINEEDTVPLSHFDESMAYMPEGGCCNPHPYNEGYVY
# Summary of the method: as §1
sequence,measurement,setting,value
CTTGCA,binding signal,FLI1,"1.33 fold enrichment (6-mer frequency, TF over GST control)"
same,binding signal,ELK1,"1.44 fold enrichment (6-mer frequency, TF over GST control)"
same,binding signal,GABPA,"1.31 fold enrichment (6-mer frequency, TF over GST control)"
same,binding signal,ERG,"1.27 fold enrichment (6-mer frequency, TF over GST control)"
same,binding signal,ELF1,"1.4 fold enrichment (6-mer frequency, TF over GST control)"
same,binding signal,EHF,"1.33 fold enrichment (6-mer frequency, TF over GST control)"
same,binding signal,SPI1,"1.25 fold enrichment (6-mer frequency, TF over GST control)"
same,binding signal,SPIB,"1.26 fold enrichment (6-mer frequency, TF over GST control)"
same,binding signal,ELK3,"1.34 fold enrichment (6-mer frequency, TF over GST control)"
same,binding signal,FEV,"1.3 fold enrichment (6-mer frequency, TF over GST control)"
same,binding signal,ETV5,"1.31 fold enrichment (6-mer frequency, TF over GST control)"
same,binding signal,HSF1,"1.12 fold enrichment (6-mer frequency, TF over GST control)"
same,binding signal,SPIC,"1.28 fold enrichment (6-mer frequency, TF over GST control)"
same,binding signal,ELF4,"1.41 fold enrichment (6-mer frequency, TF over GST control)"
same,binding signal,ELK4,"1.4 fold enrichment (6-mer frequency, TF over GST control)"
same,binding signal,ETV2,"1.45 fold enrichment (6-mer frequency, TF over GST control)"
same,binding signal,ELF3,"1.3 fold enrichment (6-mer frequency, TF over GST control)"
same,binding signal,CRX,"1.15 fold enrichment (6-mer frequency, TF over GST control)"
same,binding signal,ETV1,"1.41 fold enrichment (6-mer frequency, TF over GST control)"
